From PubChem BioAssay (NCATS)
Results filed as inconclusive are left out. A number with no mark means an inactive call. Active and inactive are the calls of the source. Calls come from the whole dose curve; as a rule, active = well fitted inhibition curve with a large enough effect; inconclusive = small, poorly fitted or top-dose-only effect; inactive = flat fitted curve, though single readings scatter.

target: Calcium and integrin-binding protein 1 (Homo sapiens) (UniProt Q99828); test: Primary qHTS for Identification of Calcium Integrin Binding Protein 1 (CIB1) Competitor (AID 1508620); details: CIB1-GST / FITC-alphaIIb peptide fluorescence polarization; series mostly up to 114 µM; activity change, negative = inhibition: at the top concentration; note: top concentration of the series differs between compounds
Sequence (Q99828 whole entry, looked up): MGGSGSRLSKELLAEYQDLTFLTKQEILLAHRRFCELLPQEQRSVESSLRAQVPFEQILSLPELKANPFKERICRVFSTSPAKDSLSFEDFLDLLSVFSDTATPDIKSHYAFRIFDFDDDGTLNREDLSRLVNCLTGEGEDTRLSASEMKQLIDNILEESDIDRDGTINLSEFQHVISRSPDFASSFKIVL
How it was run: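 Fluorescence polarization competition: GST-tagged CIB1 (1 uM final) preincubated with compound 15 min at room temperature, then FITC-labelled alphaIIb peptide (100 nM final) added. After 15 min at room temperature, polarization read at Ex 480/Em 540.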
% is set by controls: 0 for no effect and ±100 for the full control effect.

Row | SMILES | activity change, negative = inhibition [%] | Potency
1 | O=C(Nc1cc(C(F)(F)F)cc(C(F)(F)F)c1)Nc1nnc(-c2ccncc2)s1 | -16.4 | 
2 | C#CCOc1ccc(C(C)=O)cc1-c1nnc2n1N=C(c1ccc(OC)c(OC)c1)CS2 | 1.77 | 
3 | FC(F)(F)c1ccc(N2CCN(C(=S)Nc3ccccn3)CC2)cc1 | -22.5 | 
4 | O=C1CCCC2=C1C(c1[nH]ncc1Cl)N=C(Nc1nc3ccc(Cl)cc3o1)N2 (stereo not given) | -5.23 | 
5 | CC(=O)Nc1sc2c(c1-c1ccc(C(N)=O)cc1)CCNC2 | -3.23 | 
6 | O=S1(=O)N=C(Oc2ccc(-c3ccccc3)cc2)c2ccccc21 | -1.84 | 
7 | O=C(Cn1nc(-c2ccc(C(F)(F)F)cc2)ccc1=O)NCCc1ccccc1 | 3.07 | 
8 | COc1cccc(CNc2ccc(S(=O)(=O)Nc3nccs3)cc2)c1O | -18.2 | 
9 | NCCCCNc1ncnc2ccc(-c3ccc4c(c3)OCO4)cc12 | -3.47 | 
10 | Cc1ccc(CNc2ccc(N3CCN(C(=O)OC(C)(C)C)CC3)cc2)cc1 | 0.537 | 
11 | Cc1ccccc1C(=O)N1CCc2cc(-c3nc(NC(=O)Cc4ccc5c(c4)OCCO5)sc3C)ccc21 | 5.22 | 
12 | NC(=O)C1CCN(c2nc(-c3ccc4c(c3)OCCO4)cs2)CC1 | 1.22 | 
13 | Fc1ccccc1-c1ccc(Nc2nc(-c3ccncc3)nc3ccccc23)cc1F | 8.17 | 
14 | Cc1cccc(-c2ccc3ncnc(N(C)Cc4ccco4)c3c2)c1 | 2.67 | 
15 | O=C(Nc1nnc(-c2ccncc2)s1)NC12CC3CC(CC(C3)C1)C2 | 9.63 | 
16 | Cc1cc2c(s1)c1cnn(Cc3cccc(Br)c3)c(=O)c1n2C | 9.57 | 
17 | CC(=O)Nc1sc2c(c1-c1nc3ccccc3s1)CC(C)NC2 (stereo not given) | 12 | 
18 | N#Cc1c(-c2ccccc2C(F)(F)F)nc2ccccc2c1NCc1ccc(-c2cccnc2)cc1 | 18.7 | 
19 | Cc1ccc(S(=O)(=O)Nc2cccc3ccc[n+](C)c23)cc1 | 3 | 
20 | c1cncc(-c2ccc(CNc3nc(C4CCCC4)nc4ccccc34)cc2)c1 | 6.46 | 

Row | SMILES | activity change, negative = inhibition [%] | Potency
21 | O=C(CNC(=O)c1ccccc1)N[C@@H](C(=O)Nc1cc(C(F)(F)F)ccc1Cl)c1ccccc1 |  | inactive
22 | COc1ccc(C(=O)N(Cc2ccco2)Cc2cccs2)c(O)c1 | -9.63 | 
23 | CN(C(=O)Nc1ccc2ccccc2c1)c1nnc(-c2ccncc2)s1 | 3.63 | 
24 | Clc1ccccc1-c1ccc2ncnc(NCc3cccs3)c2c1 | 1.1 | 
25 | CN(C)c1ccc(C(=O)NCC(=O)OC(C(=O)Nc2cc(C(F)(F)F)ccc2Cl)c2ccccc2)cc1 (stereo not given) | 5.84 | 
26 | CN1CCN(C(=O)c2cccc(-c3ccc(CNc4ccc(N5CCN(C(=O)OC(C)(C)C)CC5)cc4)o3)c2)CC1 | -2.72 | 
27 | Cc1ccc(NS(=O)(=O)c2ccc(Cl)cc2)cc1C | 2.26 | 
28 | COc1ccc(C2c3c(ncn(Cc4ccccc4)c3=N)Oc3ccc4ccccc4c32)cc1OC (stereo not given) | 2.88 | 
29 | COc1ccccc1NC(=O)c1ccc2ccccc2c1 | 4.28 | 
30 | COc1ccc(C2Nc3ccccc3C(=O)N2CCc2ccccc2)cc1COc1ccc(NC(C)=O)cc1 (stereo not given) | 0.0291 | 
31 | Cc1occc1-c1ccc2ncnc(NCCc3cnc[nH]3)c2c1 | 1.38 | 
32 | CN(C)CCCNC(=O)c1ccc(-c2cnc3c(O)cccc3c2)cc1 | -18.9 | 
33 | Cc1cc(C)nc(NC(=S)N2CCN(c3nsc4ccccc34)CC2)c1 | -11.9 | 
34 | O=C(/C=C/c1ccc([N+](=O)[O-])o1)Nc1cccc([S+](=O)([O-])Nc2ccccc2F)c1 |  | inactive
35 | Cc1ccc(S(=O)(=O)Nc2cccc3cccnc23)c([N+](=O)[O-])c1 | -0.457 | 
36 | COc1ccc(OC)c(C2=Nn3c(nnc3-c3cc(OC)ccc3OC)SC2)c1 | 2.38 | 
37 | Cc1cc(C)nc(NC(=S)N2CCN(c3ccc4nccn4c3)CC2)c1 | -13.8 | 
38 | CC(=O)Nc1cccc(S(=O)(=O)N2CCCN(S(=O)(=O)c3ccc4c(c3)OCCO4)CC2)c1 | -5.67 | 
39 | Cc1nc(-c2ccccc2)oc1-c1ccc2ncnc(NCc3ncc[nH]3)c2c1 | -6.5 | 
40 | COc1ccc(C2Nc3ccccc3C(=O)N2Cc2ccco2)cc1COc1ccc(N)cc1 (stereo not given) | -18.7 | 
